ALOX12 inh = Primary qHTS assay for inhibitors of human arachidonate 12S-lipoxygenase (ALOX12): Round 2 | Polyunsaturated fatty acid lipoxygenase ALOX12 (Homo sapiens), P18054 | purified 12hLO, xylenol orange hydroperoxide absorbance | Potency, µM (highest dose often 108 µM), most hits filed as inhibitors | hit rate 1.1% among 580,000
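Purified human 12hLO (150 nM final) in 25 mM Hepes, 0.01% Triton X-100, pH 7.0 was preincubated 15 min at room temperature with compound. Then 40 uM arachidonic acid was added, 30 min. Hydroperoxide was read by Fe-XO absorbance ratio 573/405 nm.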
BAZ2B inh = qHTS Assay for Inhibitors of BAZ2B. Bromodomain adjacent to zinc finger domain protein 2B (Homo sapiens), Q9UIF8. AlphaScreen BAZ2B-H3K14Ac peptide displacement. Potency, µM (doses to about 114 µM), hits mostly inhibitors. hit rate 4.4% among 360,000; further: nearly all actives have a fitted effect of over 60% in size
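AlphaScreen luminescence quantifies BAZ2B engagement of H3K14Ac peptide; the protein and biotinylated peptide are both at 50 nM final, buffer PBS pH 7.4 with 0.01% Tween-20, all steps at room temperature.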
G9a inh = qHTS Assay for Inhibitors of Histone Lysine Methyltransferase G9a | G9a H3K9 monomethylation, AlphaScreen, 2 h | Potency, µM (doses to about 102 µM), usual class: inhibitors | hit rate 8.8% among 350,000; further: nearly all actives have a fitted effect of over 75% in size
Target sequence (Q96KQ7 913-1193 limits assumed): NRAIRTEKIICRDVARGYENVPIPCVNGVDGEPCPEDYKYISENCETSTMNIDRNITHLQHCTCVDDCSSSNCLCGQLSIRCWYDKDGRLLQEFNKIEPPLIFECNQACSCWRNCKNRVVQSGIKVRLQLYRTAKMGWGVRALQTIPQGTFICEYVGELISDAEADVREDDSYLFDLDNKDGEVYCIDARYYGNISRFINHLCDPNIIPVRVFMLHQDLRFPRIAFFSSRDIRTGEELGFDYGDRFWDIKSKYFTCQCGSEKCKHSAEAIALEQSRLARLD
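Using a bead-based AlphaScreen, monomethylated H3K9 product from 2 h room-temperature reactions (G9a 20 nM, peptide 500 nM, SAM 20 uM) was detected with 0.5 ug/mL rabbit anti-H3K9me1 antibody.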
JMJD2A Tudor = qHTS Assay for Inhibitors of JMJD2A-Tudor Domain | Lysine-specific demethylase 4A (Homo sapiens), O75164 | AlphaScreen JMJD2A-Tudor / H3K4me3 peptide binding | Potency, µM (doses to about 114 µM), usual class: inhibitors | hit rate 4.4% among 390,000; further: nearly all actives have a fitted effect of over 50% in size
HP1b binding inh = HTS for Inhibitors of HP1-beta Chromodomain Interactions with Methylated Histone Tails | Chromobox protein homolog 1 (Homo sapiens), P83916 | Potency, µM (top dose mostly 114 µM), most hits filed as inhibitors | hit rate 0.56% among 390,000 | AlphaScreen HP1-beta / biotin-H3K9me3 peptide binding; further: nearly all actives have a fitted effect of over 70% in size
Target sequence (P83916 whole entry, looked up): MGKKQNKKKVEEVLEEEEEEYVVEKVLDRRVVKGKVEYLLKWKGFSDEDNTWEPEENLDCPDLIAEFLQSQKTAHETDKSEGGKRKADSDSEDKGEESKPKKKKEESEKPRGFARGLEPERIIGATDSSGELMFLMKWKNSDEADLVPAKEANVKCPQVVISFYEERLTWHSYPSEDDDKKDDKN
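HP1-beta protein (50 nM final) preincubated 30 min at room temperature with biotinylated H3(1-18)K9me3 peptide (50 nM) in PBS pH 7.4, 0.01% Tween-20, then compound added for 30 min. AlphaScreen streptavidin donor/nickel chelate acceptor beads (10 ug/mL final), 30 min dark, luminescence read.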
Sfp inh = qHTS Assay for Inhibitors of Bacillus subtilis Sfp phosphopantetheinyl transferase (PPTase). Potency, µM, hits mostly inhibitors. hit rate 3.5% among 310,000. 4'-phosphopantetheinyl transferase ffp (Bacillus subtilis), Q9F4F7. AID 1490, 2009. Biochemical Sfp PPTase activity, qHTS;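 further: the enzyme is Sfp with the accession as filed and its product quenches rhodamine fluorescence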
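Compounds were incubated with enzyme (final 15 nM) for 15 min at room temperature before substrate addition started the reaction. Fluorescence at 525 nm excitation, 598 nm emission was recorded immediately and after 30 minutes.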
Each line names hits and unclear results; the compound was inactive in the other large screens; ! = not active in a repeat. In the library only some 8.7% were active in any assay of this set; here they are far more common. The call rests on the fitted dose curve; in most records, active means well fitted curve in the direction sought with a large enough effect; inconclusive means small, poorly fitted or top-dose-only effect, or another doubt; inactive means no such curve, though single readings can be large; an effect the other way counts as inactive or inconclusive.

c1ccc2sc(SN3CCOCC3)nc2c1	ALOX12 inh 13µM!, G9a inh inconclusive, JMJD2A Tudor 40µM, HP1b binding inh inconclusive
CC1(C(=O)c2ccccc2)C(c2ccccc2)C1(C#N)C(N)=O (stereo unspecified)	none (no result: BAZ2B inh, G9a inh, JMJD2A Tudor, HP1b binding inh, Sfp inh)
COc1cccc(NC(=O)/C=C/c2ccc([N+](=O)[O-])cc2)c1	ALOX12 inh inconclusive, BAZ2B inh inconclusive, G9a inh 7.9µM, Sfp inh 50µM
COc1cc2c(cc1OC)-c1c(c(C(=O)N3CCC(C(N)=O)CC3)nn1-c1cccc(Cl)c1)C2	none (no result: BAZ2B inh, G9a inh, JMJD2A Tudor, HP1b binding inh, Sfp inh)
Cc1[nH]n(-c2ccccc2)c(=O)c1CCO	none (no result: G9a inh)
O=[N+]([O-])c1ccc2c(c1)nc1n2CCN(CC2CCCO2)C1 (stereo unspecified)	none
C=CC(C1=CC(=O)C(OC)=C(OC)C1=O)c1ccccc1 (stereo unspecified)	Sfp inh 1.8µM (no result: ALOX12 inh, BAZ2B inh, G9a inh, JMJD2A Tudor, HP1b binding inh)
CCOC(=O)NC1(Nc2cccc(Cl)c2)Oc2ccccc2O1	ALOX12 inh 45µM, G9a inh 2µM, JMJD2A Tudor 40µM, HP1b binding inh inconclusive, Sfp inh inconclusive
O=C(O)CN1C(=O)/C(=C/c2ccc(N3CCCCC3)o2)SC1=S	ALOX12 inh inconclusive, BAZ2B inh 35µM, G9a inh 25µM, JMJD2A Tudor inconclusive, HP1b binding inh inconclusive, Sfp inh 28µM
CN(C)c1ccc(NC(=O)CC(NCc2ccccn2)C(=O)O)cc1 (stereo unspecified)	BAZ2B inh 5.6µM, JMJD2A Tudor 18µM
N#C/C(=C\c1ccccc1)C(=O)Nc1cccnc1	none
COc1cccc(S(=O)(=O)N2CC3(C2)C(=O)Nc2ccccc23)c1	none (no result: BAZ2B inh, G9a inh, JMJD2A Tudor, HP1b binding inh, Sfp inh)
CC1(C)CC(N2CCN(CCO)CC2)=CC(=S)N1	G9a inh inconclusive, Sfp inh 50µM
Cc1ccc(-n2cccc2CC(=O)NC2CCCC2)cc1	none (no result: BAZ2B inh, G9a inh, JMJD2A Tudor, HP1b binding inh, Sfp inh)
CC[N+](CC)(CC#Cc1ccccc1)CC(=O)OC	none (no result: BAZ2B inh, G9a inh, JMJD2A Tudor, HP1b binding inh, Sfp inh)
Cc1cc(-c2ccccc2)nc2cc(C(=O)OC(C)C)nn12	none
O=c1[nH]c(=S)[nH]c2c1C(c1cc([N+](=O)[O-])c(N3CCOCC3)cc1N1CCOCC1)O2 (stereo unspecified)	ALOX12 inh inconclusive, G9a inh 45µM
Cc1cc(OCC(=O)N(Cc2ccc(N(C)C)cc2)Cc2ccco2)cc(C)c1Cl	BAZ2B inh 10µM, G9a inh 11µM, JMJD2A Tudor 14µM (no result: Sfp inh)
CCN(CC)c1ccc(/C=C2/SC(=O)N(C(C)C)C2=O)o1	ALOX12 inh 45µM, BAZ2B inh inconclusive, G9a inh 7.1µM, JMJD2A Tudor inconclusive, Sfp inh 3.2µM
CNC(=O)c1cc2cc(-c3c(C)noc3C)nc(-c3ccc(F)cc3OC)c2o1	none (no result: BAZ2B inh, G9a inh, JMJD2A Tudor, HP1b binding inh, Sfp inh)
COc1ccc(Cl)cc1S(=O)(=O)n1ccnc1C(C)C	G9a inh 50µM (no result: ALOX12 inh)
CCOC(=O)COc1ccc(F)cc1C(=O)c1ccn2nc(-c3ccc(OC)cc3)cc2n1	none (no result: BAZ2B inh, G9a inh, JMJD2A Tudor, HP1b binding inh, Sfp inh)
CC(OC(=O)c1cc(-c2ccco2)nc2ccccc12)C(=O)NC(=O)NC1CCCCC1 (stereo unspecified)	ALOX12 inh 7.9µM (no result: BAZ2B inh, G9a inh, JMJD2A Tudor, HP1b binding inh, Sfp inh)
Cc1cccc(C(=O)c2c(N)sc3c2CCCC3)c1	ALOX12 inh inconclusive, G9a inh 31.6µM, JMJD2A Tudor inconclusive, Sfp inh 44.7µM
CCc1ccc2c(c1)c(N=NC1=NC(=O)CS1)c(O)n2CC	ALOX12 inh inconclusive, BAZ2B inh 50µM, JMJD2A Tudor inconclusive
CC(NC(=O)/C(C#N)=C/c1cccs1)c1ccccc1 (stereo unspecified)	none
c1cc(CNCCN2CCCC2)cs1	none (no result: BAZ2B inh, G9a inh, JMJD2A Tudor, HP1b binding inh, Sfp inh)
C=C(C)C(=O)NNc1ccccc1	G9a inh 11µM

Assay outcomes as filed in PubChem.
